Source: PubChem (several laboratories)
This excerpt belongs to a sample that is enriched for hits.
S1P2 ag: activates the human S1P2 receptor | activation, % at 4.5 µM | AID 729 | actives 0.46% (n = 97,000) | S1P2-expressing cell line, agonist reporter read-out; in the data active means activation above about 16%;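 further: 0% = vehicle low control and 100% = maximal reference agonist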
PostGolgi yeast: growth inhibition of a yeast mutant, post-Golgi transport screen; actives 0.9% (n = 98,000); post-Golgi transport phenotypic cell assay; inhibition, % at 10 µM; AID 739;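 further: yeast cells grown in 1536-well plates; yeast grown about 18 h at 30C before absorbance read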
GALR2 antag: antagonists of human galanin receptor 2 (GALR2); GALR2-expressing cells, antagonist mode; actives 0.39% (n = 140,000); O43603; inhibition, % at 4 µM; in the data active means inhibition above about 27%;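 further: cells stimulated with galanin 1-16 at roughly its EC80; 0% = agonist challenge control and 100% = basal control without agonist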
Target sequence (O43603 whole entry, looked up): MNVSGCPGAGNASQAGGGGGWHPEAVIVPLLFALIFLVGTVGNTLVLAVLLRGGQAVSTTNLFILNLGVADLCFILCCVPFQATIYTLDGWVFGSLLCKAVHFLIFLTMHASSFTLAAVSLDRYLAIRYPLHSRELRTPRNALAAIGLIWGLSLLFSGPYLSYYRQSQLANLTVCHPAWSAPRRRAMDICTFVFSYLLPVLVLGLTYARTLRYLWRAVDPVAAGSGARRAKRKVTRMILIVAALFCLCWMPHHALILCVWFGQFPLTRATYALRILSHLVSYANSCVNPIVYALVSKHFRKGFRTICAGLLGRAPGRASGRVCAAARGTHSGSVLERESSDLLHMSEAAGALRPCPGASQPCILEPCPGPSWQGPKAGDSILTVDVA
S1P2 antag: S1P2 (human) receptor antagonism; actives 0.21% (n = 97,000); cell-based S1P2 antagonist assay, inhibition at 5 uM; inhibition, % at 5 µM; O95136; in the data active means inhibition above about 45%;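 further: CRE beta-lactamase reporter cells expressing human S1P2 stimulated with S1P; 0% = agonist at EC80 alone and 100% = agonist plus reference antagonist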
GALR2 ag: agonists of human galanin receptor 2 (GALR2); activation, % (test concentration not listed); GALR2-expressing cells, agonist activation read-out; actives 0.48% (n = 140,000); O43603; in the data active means activation above about 5%, passing the limit was not always enough;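 further: 0% = vehicle buffer wells and 100% = reference agonist at full effect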
PostGolgi ctrl: growth of the yeast control strain, post-Golgi counter-screen; AID 738; efflux-deficient yeast background strain, growth absorbance A615, 16 h; inhibition, % at 10 µM; actives 5% (n = 98,000)
GALR2 ag confirm: GALR2 (human) agonism confirmed | shares compounds with GALR2 ag | GALR2-expressing cells, agonist activation | activation, % at 5.6 µM | actives 10% (n = 460) | AID 864; in the data active means activation above about 8.4%;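 further: 0% = buffer-only vehicle wells and 100% = full reference agonist response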
BLA activ ctr: activates beta-lactamase reporter in GALR2 agonist counterscreen; CHO NFAT-bla reporter, beta-lactamase FRET activation; activation, % at 5.6 µM; shares compounds with GALR2 ag; AID 865; actives 10% (n = 460);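 active means activation above the screen-wide mean activation plus 3 SD, cut at about 8% in these data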;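 further: 0% = DMSO with PBS wells and 100% = thapsigargin positive control wells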
GALR2 blk conf: confirmation of human galanin receptor 2 (GALR2) antagonists | shares compounds with GALR2 antag | GALR2-expressing cells, antagonist mode, inhibition | inhibition, % at 4 µM | actives 60% (n = 480); in the data active means inhibition above about 27%;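 further: cells stimulated with galanin at about its EC80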
BLA inh counter: counter-screen for GALR2 antagonists: beta-lactamase reporter inhibitors; inhibition, % at 4.2 µM; AID 867; shares compounds with GALR2 antag; CHO NFAT-BLA reporter, beta-lactamase FRET, thapsigargin-stimulated; actives 36% (n = 480);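 active means inhibition above the mean inhibition across tested compounds plus 3 SD, cut at about 27% in these data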;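 further: 0% = 500 nM thapsigargin stimulated wells and 100% = unstimulated BSA only wells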
Starred values were filed as active, the others as inactive; x = no result shown. Unless noted, no stated cut-off is given here; in the data, active means inhibition above about 30%; inactive means the rest.

SMILES	S1P2 ag	PostGolgi yeast	GALR2 antag	S1P2 antag	GALR2 ag	PostGolgi ctrl	others
N#Cc1cc2c(nc1SCC(=O)Nc1cc(Cl)ccc1Cl)C1CCN2CC1	14	x	3	-47	11	x	GALR2 ag confirm=1;BLA activ ctr=1
COc1ccc(Cn2c(N)c(C(=O)NCc3ccco3)c3nc4ccccc4nc32)cc1	13	0	-11	-9	13*	30	GALR2 ag confirm=8.6*;BLA activ ctr=16*
COc1cc(/C=C(/C)[N+](=O)[O-])ccc1OCc1ccccc1Cl	x	x	4	x	11*	x	GALR2 ag confirm=0;BLA activ ctr=-9
Nc1cccc(N=Cc2c(O)n(Cc3ccc(F)cc3)c(=O)[nH]c2=O)c1	-4	10	-3	15	0	8
CC(=O)OC(C)(C)/C=C/C(=O)[C@](C)(O)[C@H]1[C@H](O)C[C@@]2(C)[C@@H]3CC=C4[C@H](C[C@H](O)C(=O)C4(C)C)[C@]3(C)C(=O)C[C@]12C	x	x	72*	x	-3	x	GALR2 blk conf=87*;BLA inh counter=102*
Cc1cccc(OP(=O)(Oc2ccccc2)OC(c2ccccc2)C(F)(F)F)c1 (centres undefined)	x	x	-3	x	-1	x
Cn1c(=O)cc(SCC(=O)N2CCC3(CC2)OCCO3)c2ccc(Cl)cc21	-3	-3	3	0	-3	0
CN1C(=O)C(=Cc2ccccc2OCc2ccccc2Cl)C(=O)N(C)C1=O	x	x	-4	x	-1	x
Cc1cccc(NC(N)=S)c1	-3	4	11	6	-2	5
C/C(=N\NC(=S)Nc1ccccc1)c1c(O)n(C)c(=O)n(C)c1=O	x	x	6	x	-2	x
N#CCC(=O)NN1Cc2ccccc2C1=N	x	x	-3	x	-1	x
COc1ccc(OC)c2c1CCC1NCCOC21 (centres undefined)	x	x	0	x	0	x
O=S(=O)(c1ccccc1)N1CC1c1ccccc1 (centres undefined)	x	x	7	x	1	x
Cc1nn(Cc2ccccc2Cl)c(C)c1C(=O)OCC(=O)N1CC(C)OC(C)C1 (centres undefined)	x	x	6	x	-1	x
CC(=O)OC1(c2ccc(C)cc2)CN2CCC1c1ccccc12 (centres undefined)	-4	-6	39*	2	-2	9	GALR2 blk conf=17;BLA inh counter=14
Cc1nn(C)c(C)c1P(=S)(c1c(C)nn(C)c1C)N(C)C	-9	10	-3	28	-2	40*
COCCCNC(=O)c1c(NC(=O)c2ccccc2)n(Cc2ccccc2)c2nc3ccccc3nc12	-4	x	6	1	-1	x
CN1CCC2(CC1)NC(=O)C1=C(CN(C)CC1)N2	-3	-4	-6	-7	-1	10
O=C(COc1ccccc1)Nc1ccc(Cl)cc1C(=O)c1ccccc1	x	x	8	x	0	x
Nc1cc(Cl)c2nonc2c1[N+](=O)[O-]	x	x	37*	x	4	x	GALR2 blk conf=35*;BLA inh counter=12
CC1=C(/C=C/c2ccccc2)CCN(C)C1	-6	-3	2	-7	-3	4
CCOC(=O)c1c(-n2c(C)cc(C=C3C(=O)NC(=S)NC3=O)c2C)sc2c1CCCC2	-4	97*	-4	30	-3	42*
O=C(Oc1ccc([N+](=O)[O-])cc1)N1CCC(N2CCCCC2)CC1	x	x	-10	x	-2	x
CN(C)CCc1nc2ccccc2c(=O)n1-c1ccccc1	4	-3	-15	-12	32*	11	GALR2 ag confirm=-1;BLA activ ctr=-1
O=C(CCCN1CCC2(CC1)C(=O)NCN2c1ccccc1)c1ccc(F)cc1	x	x	10	x	16*	x	GALR2 ag confirm=8.8*;BLA activ ctr=14*
CCN(c1ccc(C(O)(C(=O)OC)C(F)(F)F)cc1)S(=O)(=O)c1ccccc1 (centres undefined)	x	4	7	x	16*	-5	GALR2 ag confirm=0;BLA activ ctr=-1
COc1cc(/C=C/[N+](=O)[O-])ccc1O	x	x	52*	x	-2	x	GALR2 blk conf=55*;BLA inh counter=23
COc1ccc(OCC(=O)Nc2ccc(Cl)cc2C(=O)c2ccccc2)cc1	-2	-2	-14	-5	10	4	GALR2 ag confirm=-1;BLA activ ctr=-3
C=CCn1c(O)c(/C=C2/C=CC=N2)c(=O)[nH]c1=O	x	x	35*	x	-1	x	GALR2 blk conf=25;BLA inh counter=10
Cc1nn(Cc2ccccc2)c(C)c1C(=O)NC1CCCc2ccccc21 (centres undefined)	x	x	10	x	-1	x
